# Reference: PubChem BioAssay
# The source made the active and inactive calls.
# Columns and labels:
# [1] = target: Albumin (Bos taurus) (UniProt P02769); experiment: compounds binding labelled BSA control protein – biochemical, small-molecule microarray, Alexa647 label, 635/667 nm fluorescence, artefact control for SMM control protein annotation, profiling panel (AID 1118); conditions: BSA-A647 binding, fluorescence 635 nm, higher = more signal;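 also: score merges 667 nm emission intensity and signal-to-noise per printed compound spot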
# Chain of Albumin (Bos taurus) (P02769 whole entry, looked up): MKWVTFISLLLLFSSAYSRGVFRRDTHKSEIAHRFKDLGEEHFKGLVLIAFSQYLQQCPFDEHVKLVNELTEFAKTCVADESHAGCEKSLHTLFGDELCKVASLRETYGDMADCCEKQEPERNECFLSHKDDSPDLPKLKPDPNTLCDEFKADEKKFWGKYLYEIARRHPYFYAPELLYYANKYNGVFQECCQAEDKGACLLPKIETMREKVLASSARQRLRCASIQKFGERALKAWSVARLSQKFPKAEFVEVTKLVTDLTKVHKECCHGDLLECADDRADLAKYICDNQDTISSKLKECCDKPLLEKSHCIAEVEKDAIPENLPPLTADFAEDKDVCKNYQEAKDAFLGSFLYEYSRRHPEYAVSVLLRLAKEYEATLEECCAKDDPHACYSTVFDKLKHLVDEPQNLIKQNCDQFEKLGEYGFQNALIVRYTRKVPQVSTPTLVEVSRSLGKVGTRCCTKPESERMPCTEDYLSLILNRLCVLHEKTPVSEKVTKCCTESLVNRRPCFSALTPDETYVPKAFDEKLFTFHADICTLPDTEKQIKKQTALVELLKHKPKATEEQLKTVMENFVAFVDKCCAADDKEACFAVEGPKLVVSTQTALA
# [2] = probe aXIP binding to arrayed compounds – biochemical, NeuroSMM set, 635/667 nm fluorescence, primary screen (AID 1119); conditions: small-molecule microarray, higher = more signal, called active from +8 up or from −8 down;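 also: probe is the protein aXip251-270 applied at 1 µg/mL to compound-printed slides; binding of probe to printed compounds measured as 667 nm fluorescence plus signal to noise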
# [3] = probe aNOTCH3 binding on compound microarray – biochemical, small-molecule microarray, 635/667 nm fluorescence, primary screen (AID 1120); conditions: higher = more signal;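 also: probe is a biotin-tagged antibody raised against NOTCH3 rather than NOTCH3 protein; score merges spot fluorescence near 667 nm with spot signal to noise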
# [4] = probe aNOTCH2 binding on compound microarray – biochemical, small-molecule microarray, 635/667 nm fluorescence, primary screen (AID 1121); conditions: higher = more signal;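 also: score merges feature fluorescence read at 667 nm with its signal to noise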
# [5] = target: Carbonic anhydrase 2 (Homo sapiens) (UniProt P00918); experiment: compounds binding carbonic anhydrase 2 – biochemical, small-molecule microarray, Alexa647-labelled CAII, profiling panel (AID 1122); conditions: CAII-A647 binding fluorescence, higher = more signal
# [6] = COS7 lysate on small-molecule microarray, probe aHis, 635 nm (AID 1123); conditions: COS7 cell lysate, fluorescence, higher = more signal;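 also: z-score combines 667nm fluorescence intensity with signal-to-noise per printed compound spot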
# [7] = probe aLAP1 signal on lysate-treated microarray – cell lysate, small-molecule microarray, COS7 lysate, primary screen (AID 1124); conditions: probe aLAP1, fluorescence, higher = more signal;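 also: lysate comes from COS7 cells expressing LAP1 and is applied at 0.3 µg/mL; score merges spot fluorescence near 667 nm with signal-to-noise over triplicate slides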
# [8] = system: Sam68 (KHDRBS1); experiment: compounds binding KHDRBS1 protein – biochemical, small-molecule microarray, 635 nm fluorescence, primary screen (AID 1125); conditions: higher = more signal;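 also: score merges 667 nm channel intensity with signal to noise over triplicate slides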
# [9] = system: Chordin-like protein 2 (CHRDL2); experiment: compounds binding chordin-like 2 – biochemical, small-molecule microarray, 635 nm fluorescence, primary screen (AID 1126); conditions: fluorescence 635 nm, higher = more signal;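 also: printed compound slides probed with Chrdl2 protein at 4 µg/mL for 1 h at 4 C; score merges 667 nm emission intensity with signal to noise over three replicate slides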
# [10] = target: Concanavalin-A (Canavalia ensiformis) (UniProt P02866); experiment: compounds binding concanavalin A lectin – biochemical, small-molecule microarray, Alexa647 label, 635 nm, artefact control for SMM control protein annotation, primary screen (AID 1127); conditions: ConA-A647 binding fluorescence, higher = more signal;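 also: z combines 667 nm emission intensity with signal-to-noise across three replicate slides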
# Chain of Concanavalin-A (Canavalia ensiformis) (P02866 whole entry, looked up): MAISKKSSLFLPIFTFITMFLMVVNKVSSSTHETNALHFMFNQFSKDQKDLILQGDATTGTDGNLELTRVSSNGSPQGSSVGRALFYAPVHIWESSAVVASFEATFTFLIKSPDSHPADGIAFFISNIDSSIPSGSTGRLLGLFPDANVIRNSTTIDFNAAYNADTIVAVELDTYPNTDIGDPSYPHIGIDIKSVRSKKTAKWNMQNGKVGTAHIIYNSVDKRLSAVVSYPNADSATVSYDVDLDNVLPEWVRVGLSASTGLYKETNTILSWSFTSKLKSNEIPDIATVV
# [11] = compounds binding Alexa647 anti-His antibody – biochemical, small-molecule microarray, 635 nm fluorescence, artefact control for SMM control protein annotation, primary screen (AID 1128); conditions: higher = more signal;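 also: score merges feature fluorescence with signal-to-noise for each printed compound spot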
# [12] = system: Human papillomavirus type 1a E7 protein (residues 1-88); experiment: HPV1a E7 small-molecule binders, primary screen, biochemical, small-molecule microarray, residues 1-88, 635 nm (AID 1129); conditions: small-molecule microarray binding, fluorescence 635 nm; higher = more signal
# [13] = target: Focal adhesion kinase 1 (Homo sapiens) (UniProt Q05397); experiment: PTK2 protein binding on printed compound slides – biochemical, small-molecule microarray, 635/667 nm fluorescence, BSA, DTT, primary screen (AID 1130); conditions: 635 nm fluorescence, higher = more signal;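 also: composite of spot emission at 667 nm and signal to noise over triplicate slides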
# Chain of Focal adhesion kinase 1 (Homo sapiens) (Q05397 whole entry, looked up): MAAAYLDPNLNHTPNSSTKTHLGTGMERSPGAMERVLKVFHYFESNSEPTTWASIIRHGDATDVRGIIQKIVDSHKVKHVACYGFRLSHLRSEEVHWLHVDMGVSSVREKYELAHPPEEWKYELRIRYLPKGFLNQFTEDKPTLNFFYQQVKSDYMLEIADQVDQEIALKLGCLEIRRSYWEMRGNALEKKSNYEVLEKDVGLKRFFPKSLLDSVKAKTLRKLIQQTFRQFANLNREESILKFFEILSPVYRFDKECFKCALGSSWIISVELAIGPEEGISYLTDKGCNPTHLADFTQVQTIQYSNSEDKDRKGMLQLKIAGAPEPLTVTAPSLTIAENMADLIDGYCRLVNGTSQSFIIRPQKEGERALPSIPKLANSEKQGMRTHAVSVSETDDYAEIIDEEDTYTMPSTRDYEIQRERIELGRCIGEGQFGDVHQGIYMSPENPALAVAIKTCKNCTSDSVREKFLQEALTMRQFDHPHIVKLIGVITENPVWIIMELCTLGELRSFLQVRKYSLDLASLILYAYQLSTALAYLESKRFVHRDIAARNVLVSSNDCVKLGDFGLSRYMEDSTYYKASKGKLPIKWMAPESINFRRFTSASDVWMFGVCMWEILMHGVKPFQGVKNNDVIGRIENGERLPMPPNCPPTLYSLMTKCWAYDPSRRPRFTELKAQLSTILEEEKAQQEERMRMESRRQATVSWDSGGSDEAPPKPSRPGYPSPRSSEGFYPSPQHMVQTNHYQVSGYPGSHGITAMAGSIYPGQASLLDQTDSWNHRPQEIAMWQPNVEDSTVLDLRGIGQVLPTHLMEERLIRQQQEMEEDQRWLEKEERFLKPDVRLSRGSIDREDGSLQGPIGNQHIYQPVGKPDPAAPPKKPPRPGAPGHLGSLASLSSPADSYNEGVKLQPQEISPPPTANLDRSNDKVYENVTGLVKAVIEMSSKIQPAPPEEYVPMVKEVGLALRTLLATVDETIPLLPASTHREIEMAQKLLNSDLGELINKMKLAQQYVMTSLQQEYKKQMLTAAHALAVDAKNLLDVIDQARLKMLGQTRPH
# [14] = system: Fibrinogen (Alexa647-labelled); experiment: Alexa647-fibrinogen binding to printed small molecules – biochemical, small-molecule microarray, 635/667 nm fluorescence, artefact control for SMM control-protein annotation, profiling panel (AID 1131); conditions: fibrinogen-A647 binding fluorescence, higher = more signal;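 also: z-score merges 667 nm fluorescence with per-spot signal-to-noise over triplicate slides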
# [15] = target: Follistatin (Homo sapiens) (UniProt P19883); experiment: FST protein binding to printed compounds – biochemical, small-molecule microarray, 635/667 nm fluorescence, primary screen (AID 1132); conditions: 635 nm fluorescence, higher = more signal
# Chain of Follistatin (Homo sapiens) (P19883 whole entry, looked up): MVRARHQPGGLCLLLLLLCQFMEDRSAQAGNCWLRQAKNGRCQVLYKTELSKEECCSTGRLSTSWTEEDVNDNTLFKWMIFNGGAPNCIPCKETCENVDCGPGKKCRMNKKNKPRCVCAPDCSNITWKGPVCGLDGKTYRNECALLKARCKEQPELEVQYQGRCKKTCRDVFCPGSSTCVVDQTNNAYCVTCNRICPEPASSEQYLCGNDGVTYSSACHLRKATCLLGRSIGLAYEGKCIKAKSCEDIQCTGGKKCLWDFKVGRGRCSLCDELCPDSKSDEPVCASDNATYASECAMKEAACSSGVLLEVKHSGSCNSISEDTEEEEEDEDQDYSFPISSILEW
# [16] = target: Fibroblast growth factor 2 (Homo sapiens) (UniProt P09038); experiment: basic fibroblast growth factor binding to printed compounds – biochemical, small-molecule microarray, 635/667 nm fluorescence, primary screen (AID 1133); conditions: FGF2, fluorescence 635/667, higher = more signal
# Chain of Fibroblast growth factor 2 (Homo sapiens) (P09038 whole entry, looked up): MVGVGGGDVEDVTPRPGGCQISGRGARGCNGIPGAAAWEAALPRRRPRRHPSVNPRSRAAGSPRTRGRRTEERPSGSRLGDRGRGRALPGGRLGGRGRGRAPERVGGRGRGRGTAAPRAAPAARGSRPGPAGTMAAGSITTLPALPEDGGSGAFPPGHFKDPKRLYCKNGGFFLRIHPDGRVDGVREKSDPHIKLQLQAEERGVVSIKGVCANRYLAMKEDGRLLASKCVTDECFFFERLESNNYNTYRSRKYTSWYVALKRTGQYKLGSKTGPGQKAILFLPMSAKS
# [17] = JC-1 mitochondrial potential readout, lung cancer cells – cell-based, A549, JC-1 fluorescence, basal, 24 h, 100 nL, profiling panel (AID 1138); conditions: higher = more signal;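 also: A549 lung adenocarcinoma cells under basal conditions with no added stimulus; test concentration not given here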
# [18] = system: Lefty1; experiment: Lefty1 protein binding to printed compounds – biochemical, small-molecule microarray, 635/667 nm fluorescence, primary screen (AID 1139); conditions: fluorescence 635/667, higher = more signal
# [19] = system: wheat germ agglutinin (Triticum aestivum), Alexa647-labelled; experiment: Alexa647-WGA lectin binding to printed small molecules – biochemical, small-molecule microarray, 635/667 nm fluorescence, artefact control for SMM control-protein annotation, profiling panel (AID 1140); conditions: WGA-A647 binding, 635 nm fluorescence, higher = more signal;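 also: score merges 667 nm feature emission with signal to noise over triplicate slides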
# [20] = target: Luciferin 4-monooxygenase (Photinus pyralis) (UniProt P08659); experiment: inhibition of purified Photinus pyralis luciferase – biochemical, luminescence, purified enzyme, 2006 set, primary screen (AID 1141); conditions: purified firefly luciferase, SteadyGlo luminescence, 30 min; higher = more signal, called active from +8 up or from −8 down;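 also: cell-free assay with purified firefly luciferase at 100 ng per well in PBS; test concentration not given here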
# Chain of Luciferin 4-monooxygenase (Photinus pyralis) (P08659 whole entry, looked up): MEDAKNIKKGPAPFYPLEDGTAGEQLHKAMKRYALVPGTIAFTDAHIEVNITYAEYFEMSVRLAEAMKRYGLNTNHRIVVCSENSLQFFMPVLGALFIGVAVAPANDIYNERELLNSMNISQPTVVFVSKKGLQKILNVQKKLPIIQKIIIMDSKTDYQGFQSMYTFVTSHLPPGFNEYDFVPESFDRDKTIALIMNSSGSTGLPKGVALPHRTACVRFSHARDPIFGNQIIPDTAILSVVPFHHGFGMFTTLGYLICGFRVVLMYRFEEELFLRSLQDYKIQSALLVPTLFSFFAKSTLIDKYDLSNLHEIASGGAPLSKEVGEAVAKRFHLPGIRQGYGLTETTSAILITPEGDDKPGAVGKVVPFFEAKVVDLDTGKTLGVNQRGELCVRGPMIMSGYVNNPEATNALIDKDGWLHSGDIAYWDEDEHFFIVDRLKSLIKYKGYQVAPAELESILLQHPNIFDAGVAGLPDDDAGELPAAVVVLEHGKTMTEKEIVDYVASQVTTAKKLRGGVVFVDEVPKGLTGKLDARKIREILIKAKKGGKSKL
smiles,measurement,setting,value
CCN1C(=O)[C@H]2[C@H]3[C@H](O)[C@H](O)CC(=NO[C@H](C)c4cn([C@@H]5COC[C@H]5O)nn4)[C@@H]3CC[C@H]2C1=O,composite z-score,[1],0.0418
same,composite Z-score,[2],-0.115 (inactive)
same,composite z-score,[3],-0.0948
same,composite z-score,[4],-0.04
same,composite z-score,[5],-0.281
same,composite z-score,[6],0.151
same,composite z-score,[7],-0.0932
same,composite z-score,[8],0.126
same,composite z-score,[9],0.244
same,composite z-score,[10],-0.0703
same,composite z-score,[11],-1.33
same,composite z-score,[12],-0.0712
same,composite z-score,[13],0.339
same,composite z-score,[14],0.178
same,composite z-score,[15],-0.537
same,composite z-score,[16],0.092
same,z-score,[17],-0.444
same,composite z-score,[18],0.371
same,composite z-score,[19],-0.215
same,z-score,[20],0.846 (inactive)
O=C1C2=CC[C@H]3C(=O)N(c4ccc(F)cc4F)C(=O)[C@H]3[C@H]2[C@H](O)[C@@H]2O[C@H]12,composite z-score,[1],0.0384
same,composite Z-score,[2],-0.778 (inactive)
same,composite z-score,[3],-0.165
same,composite z-score,[4],-0.118
same,composite z-score,[5],-0.0649
same,composite z-score,[6],-0.293
same,composite z-score,[7],0.0054
same,composite z-score,[8],0.339
same,composite z-score,[9],0.783
same,composite z-score,[10],0.469
same,composite z-score,[11],0.0402
same,composite z-score,[12],0.679
same,composite z-score,[13],-0.059
same,composite z-score,[14],0.0936
same,composite z-score,[15],0.397
same,composite z-score,[16],0.34
same,z-score,[17],0.0712
same,composite z-score,[18],0.616
same,composite z-score,[19],-0.0273
same,z-score,[20],-0.51 (inactive)
CC(C)CON=C1[C@H]2CCn3c(=O)n(C)c(=O)n3[C@H]2[C@H](O)[C@@H]2O[C@H]12,composite z-score,[1],-0.0213
same,composite Z-score,[2],-0.483 (inactive)
same,composite z-score,[3],0.236
same,composite z-score,[4],-0.139
same,composite z-score,[5],-0.148
same,composite z-score,[6],-0.818
same,composite z-score,[7],0.854
same,composite z-score,[8],0.471
same,composite z-score,[9],0.783
same,composite z-score,[10],0.328
same,composite z-score,[11],0.457
same,composite z-score,[12],0.398
same,composite z-score,[13],0.0335
same,composite z-score,[14],0.413
same,composite z-score,[15],0.581
same,composite z-score,[16],0.411
same,z-score,[17],0.563
same,composite z-score,[18],1.02
same,composite z-score,[19],0.324
same,z-score,[20],-0.571 (inactive)
